Shown are actives, neighbours in structure and some others; about 18% of the full set was active somewhere.
TDP1 inh: blocks human tyrosyl-DNA phosphodiesterase 1 | recombinant TDP1, AlphaScreen DNA substrate cleavage | 350,000 compounds, 0.28% hits | Potency, µM (top dose mostly 130 µM), for inactives: at the top dose activity change, negative = inhibition, actives largely listed as inhibitors; note: nearly all actives have a fitted effect of over 40% in size
Target sequence (Q9NUW8 whole entry, looked up): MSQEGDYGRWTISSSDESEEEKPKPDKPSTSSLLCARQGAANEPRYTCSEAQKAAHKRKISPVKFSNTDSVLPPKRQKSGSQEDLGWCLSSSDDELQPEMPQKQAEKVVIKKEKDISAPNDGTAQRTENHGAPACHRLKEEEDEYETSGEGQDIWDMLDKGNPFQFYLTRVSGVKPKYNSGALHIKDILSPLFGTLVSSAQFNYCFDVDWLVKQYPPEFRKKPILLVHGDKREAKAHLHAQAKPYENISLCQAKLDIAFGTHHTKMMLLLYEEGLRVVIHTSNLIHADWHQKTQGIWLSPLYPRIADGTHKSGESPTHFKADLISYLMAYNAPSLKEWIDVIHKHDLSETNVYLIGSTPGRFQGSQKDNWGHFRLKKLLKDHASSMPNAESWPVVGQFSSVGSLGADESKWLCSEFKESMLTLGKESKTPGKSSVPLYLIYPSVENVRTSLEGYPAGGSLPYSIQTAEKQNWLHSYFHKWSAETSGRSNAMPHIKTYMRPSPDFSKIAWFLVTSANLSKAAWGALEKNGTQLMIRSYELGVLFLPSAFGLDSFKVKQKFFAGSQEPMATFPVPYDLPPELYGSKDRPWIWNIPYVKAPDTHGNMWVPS
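Enzyme-compound mixtures sat 15 min at room temperature, followed by a 5 min reaction with 15 nM final substrate and 10 min with AlphaScreen beads. Recombinant human Tdp1 was used at 1 nM final.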
TDP1 cell CPT: DT40-hTDP1 cell growth loss with CPT; 420,000 compounds, 12% hits; Potency, µM (top dose mostly 46.2 µM), without a hit: top-dose activity change, negative = growth inhibition, most hits filed as inhibitors; chicken DT40 Tdp1-/-;hTDP1 cells + 20 nM CPT, ATP luminescence, 48 h; AID 686979; note: nearly all actives have a fitted effect of over 55% in size
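Cell growth measured by CellTiter-Glo luminescence after a minimum 48 h, 37 C compound exposure with 20 nM CPT in Tdp1-knockout DT40 cells stably expressing hTDP1, seeded 400/well; qHTS titration format.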
VDR inhibitor: vitamin D3 receptor (human) inhibition. Potency, µM, inactives show max response, negative = inhibition, actives largely listed as inhibitors. 400,000 compounds, 0.93% hits. AID 504847. VDR-SRC2-3 peptide fluorescence polarization, 2 h. P11473
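Signal is fluorescence polarization, reporting how far test compounds block the interaction of VDR with the SRC2-3 coregulator peptide after a 2 h room-temperature incubation.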
PLK1 PBD block: blocks phosphopeptide binding to human PLK1 polo-box domain. P53350. Plk1 PBD binding of FITC phosphopeptide, fluorescence polarization. Potency, µM, inactives show max response, negative = inhibition, actives largely listed as inhibitors. 360,000 compounds, 2.8% hits. AID 720504; note: series mostly up to about 57 µM; nearly all actives have a fitted effect of over 65% in size
TDP1 cell noCPT: qHTS for Inhibitors of human tyrosyl-DNA phosphodiesterase 1 (TDP1): qHTS in cells in absence of CPT. 420,000 compounds, 15% hits. DT40 Tdp1-/- hTDP1 cells, no CPT, ATP luminescence, 48 h. AID 686978, 2013. Potency, µM (doses to about 46.2 µM), without a hit: at the top dose activity change, negative = growth inhibition, actives largely listed as inhibitors; note: nearly all actives have a fitted effect of over 55% in size
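Stably hTDP1-transfected Tdp1-null chicken DT40 cells were treated with library compounds minus camptothecin and grown for at least 48 hr at 37 °C, after which cellular ATP was quantified by luminescence.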
KAT2A inh: blocks human GCN5L2 histone acetyltransferase. 390,000 compounds, 0.21% hits. AID 504327. GCN5L2 HAT assay, ThioGlo1 CoA-SH fluorescence. Potency, µM (series often up to 58.9 µM), for the others: at the top dose activity change, negative = inhibition, actives largely listed as inhibitors
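Free CoA generated was detected with ThioGlo1 (50uM) fluorescence at Ex340nm/Em540nm, read immediately and after 20 min at room temperature. Enzyme, 20 nM in HEPES pH 7.5 buffer, saw compounds 15 min before adding 75uM H3(1-25) peptide and 70uM acetyl-CoA.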
Active calls of the source: *; ! = not active in a repeat; [ ] = dose if it differs, or a comment. Calls come from the whole dose curve; as a rule, active = well fitted curve in the direction sought with a large enough effect; inconclusive = small, poorly fitted or top-dose-only effect, or another doubt; inactive = no such curve, though single readings can be large; an effect the other way counts as inactive or inconclusive. % is set by controls: 0 for no effect and ±100 for the full control effect; potency is the fitted concentration of half-maximal effect.

`C=CCN(Cc1ccc(Cl)s1)C(=O)c1cc(S(=O)(=O)N2CCOCC2)ccc1F` gave TDP1 inh 0%, TDP1 cell CPT 18µM*, VDR inhibitor -13%, PLK1 PBD block 1%, TDP1 cell noCPT 13µM* and KAT2A inh -2%.
Cc1nn(-c2ccccc2)c(N2CCCC2)c1/C=N/NC(=S)Nc1ccccc1F was read as TDP1 inh -3%, TDP1 cell CPT 13µM*, VDR inhibitor -13%, PLK1 PBD block 4%, TDP1 cell noCPT inconclusive and KAT2A inh -2%.
`COc1ccc(Br)cc1C(=O)Nc1ccc(NC(=O)c2ccco2)cc1` gave TDP1 inh 6%, TDP1 cell CPT -14%, VDR inhibitor -14%, PLK1 PBD block -1%, TDP1 cell noCPT -11% and KAT2A inh 1%.
For COc1ccc(NC(=O)c2sc3nc4c(cc3c2N)CCCCCC4)cc1OC the results were TDP1 cell CPT inconclusive, VDR inhibitor 0%, TDP1 cell noCPT inconclusive and KAT2A inh -4%.
For CC(=O)c1ccc(N2CCN(C(=O)Nc3ccc(Cl)cc3)CC2)cc1 the results were TDP1 inh 8%, TDP1 cell CPT inconclusive, VDR inhibitor 3%, PLK1 PBD block -3%, TDP1 cell noCPT 10µM* and KAT2A inh -9%.
For O=C(OCc1ccccc1)N1CCN(C(c2ccnc3ccccc23)c2nnnn2-c2ccc3c(c2)OCCO3)CC1 (configuration not stated) the results were TDP1 cell CPT 23µM*, PLK1 PBD block -10% and TDP1 cell noCPT 8.2µM*.
CCN(CC)C(=O)Cn1cc(C(=O)C(=O)N2CCN(c3ccc([N+](=O)[O-])cc3)CC2)c2ccccc21 was read as TDP1 inh 5%, TDP1 cell CPT 6.5µM*, VDR inhibitor -4%, PLK1 PBD block -15%, TDP1 cell noCPT 7.3µM* and KAT2A inh -16%.
`COc1cccc(NC(=O)C2(C)CCN2Cc2cccc(OC)c2F)c1` (configuration not stated) gave TDP1 cell CPT inconclusive, PLK1 PBD block 3% and TDP1 cell noCPT 21µM*.
[O-]/[N+](=C\C=C\c1ccccc1)c1ccccc1 was read as TDP1 inh -4%, TDP1 cell CPT -15%, VDR inhibitor -6%, PLK1 PBD block -5%, TDP1 cell noCPT inconclusive and KAT2A inh -1%.
For CCC(C(=O)NC(C)(C)C)N(C(=O)Cn1nnc(-c2ccccc2F)n1)c1cccc2c1CCCC2 (configuration not stated) the results were TDP1 inh 3%, TDP1 cell CPT inconclusive, VDR inhibitor -1%, PLK1 PBD block -7%, TDP1 cell noCPT 18µM* and KAT2A inh -13%.
Screening Cc1cccc(-c2cc3nc4c(c(NCc5ccco5)n3n2)CCCC4)c1 returned TDP1 inh 9%, TDP1 cell CPT inconclusive, VDR inhibitor 2%, PLK1 PBD block -7%, TDP1 cell noCPT inconclusive and KAT2A inh -10%.
OC(c1ccc(F)cc1)c1nc(-c2cnc3ccccc3c2)cs1 (configuration not stated) was read as TDP1 cell CPT 18µM*, PLK1 PBD block -1% and TDP1 cell noCPT inconclusive.
For CC(=O)N1N=C(c2ccc(NS(=O)(=O)c3ccccc3)cc2)CC1c1ccco1 (configuration not stated) the results were TDP1 inh 3%, TDP1 cell CPT 2.6µM*, VDR inhibitor -12%, PLK1 PBD block -11%, TDP1 cell noCPT 2.3µM* and KAT2A inh -13%.
`C=C1CCC[C@]2(C)C[C@H]3OC(=O)C(CNCC(C)C)[C@H]3CC12` (some centres not stated) gave TDP1 cell CPT inconclusive, VDR inhibitor 10%, PLK1 PBD block -3%, TDP1 cell noCPT 16µM* and KAT2A inh -15%.
Screening CC(C)(C)OC(=O)N1O[C@H]2C[C@@H]1[C@@H]1[C@@H]2N=NN1C12CC3CC(CC(C3)C1)C2 returned TDP1 cell CPT inconclusive, VDR inhibitor -3%, PLK1 PBD block -8%, TDP1 cell noCPT inconclusive and KAT2A inh -3%.
COc1cc(NC(=O)c2ccc(-c3ccc(F)c(F)c3)c3ccoc23)cc(OC)c1OC was read as TDP1 cell CPT 4.1µM*, PLK1 PBD block -14% and TDP1 cell noCPT 4.1µM*.
For CCCOC1OC(=O)c2c1ccc(OC)c2OC (configuration not stated) the results were TDP1 inh 2%, TDP1 cell CPT 2%, VDR inhibitor -13%, PLK1 PBD block 3%, TDP1 cell noCPT 6% and KAT2A inh 3%.
For O=C(c1cnc2n(c1=O)CCS2)N1CCN(c2ccccc2Cl)CC1 the results were KAT2A inh -18%.
`CCOc1ccccc1C(=O)N1c2ccccc2Sc2ccccc21` gave TDP1 inh -1%, TDP1 cell CPT 10µM*, VDR inhibitor 19%, PLK1 PBD block -7%, TDP1 cell noCPT 13µM* and KAT2A inh -8%.
Screening COc1ccccc1C(=O)NCc1ccccc1 returned TDP1 inh 3%, TDP1 cell CPT inconclusive, VDR inhibitor 18%, PLK1 PBD block -8%, TDP1 cell noCPT -15% and KAT2A inh -1%.
For CC1(C)C(=O)C=C(N2CCCCC2)c2ccccc21 the results were TDP1 cell CPT inconclusive, PLK1 PBD block -9% and TDP1 cell noCPT inconclusive.
For O=C(NN1CCOCC1)c1cccc2ccccc12 the results were TDP1 inh 2%, TDP1 cell CPT inconclusive, VDR inhibitor inconclusive, PLK1 PBD block 30µM*, TDP1 cell noCPT inconclusive and KAT2A inh -1%.
COc1ccccc1CC1S/C(=N/N=C/c2ccco2)NC1=O (configuration not stated) was read as TDP1 inh 0%, TDP1 cell CPT inconclusive, VDR inhibitor -3%, PLK1 PBD block -14%, TDP1 cell noCPT 6.5µM* and KAT2A inh -9%.
`Cc1cc(/C=N/n2cnnc2)c(C)n1-c1ccc(Cl)cc1` gave TDP1 inh 2%, TDP1 cell CPT -4%, VDR inhibitor inconclusive, PLK1 PBD block -10%, TDP1 cell noCPT -12% and KAT2A inh -4%.
`CCC(C)c1ccccc1NC(=O)CN1CCN(C/C=C/c2ccccc2)CC1` (configuration not stated) gave TDP1 inh 0%, TDP1 cell CPT -20%, VDR inhibitor 8%, PLK1 PBD block -11%, TDP1 cell noCPT -18% and KAT2A inh 0%.

From PubChem
